Test systems include SR leukemia; RPMI-8226 leukemia; OVCAR-8 ovarian; OVCAR-5 ovarian; OVCAR-4 ovarian; SK-OV-3 ovarian; IGROV1 ovarian; OVCAR-3 ovarian; HS 578T breast; NCI/ADR-RES ovarian; T-47D breast; BT-549 breast; MDA-MB-435 melanoma; SW-620 colon; MCF7 breast; HCT-116 colon; HCC-2998 colon; KM12 colon.
What all share (assay): NCI-60 one-dose screen, 48 h (100 = growth as untreated, 0 = no growth, -100 = all killed)
What all share (settings): 10 µM unless noted

Nine compounds from PubChem BioAssay (NCI) can be followed below.

This is part of a sample that, as a whole, favours compounds with a hit. Of some 83,000 tested, about 20% had one in any assay.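 Cell lines were cultured in 96-well plates, exposed to a single compound concentration, and assessed for percent growth 48 hours later.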 Values without a mark were called inactive. Calls of active or inactive are those of the source. How the source made its calls: active means growth percent below 10; inactive means the rest.

For `COc1c(N2CC3CCCNC3C2)c(F)cc2c(=O)c(C(=O)N/N=C/c3ccc4c(c3)OCO4)cn(C3CC3)c12` (configuration not stated), the growth is -24.3% (active) in the assay with SR leukemia; 60.9% in the assay with RPMI-8226 leukemia; 54% with OVCAR-8 ovarian; 87.3% in the assay with OVCAR-5 ovarian; 90.5% in the assay on OVCAR-4 ovarian; 99.7% with SK-OV-3 ovarian. Also, the growth in the assay with IGROV1 ovarian was 51%; in the assay with OVCAR-3 ovarian, 29.4%; in the assay with HS 578T breast, 103%; in the assay on NCI/ADR-RES ovarian it was 63.6%; in the assay with T-47D breast, 76.7%; in the assay with BT-549 breast, 94.9%. Also, the growth in the assay on MDA-MB-435 melanoma is 102%; in the assay with SW-620 colon it was 47.1%; in the assay with MCF7 breast it was 14.6%; in the assay with HCT-116 colon, 32.7%; with HCC-2998 colon, 54.8%; with KM12 colon, 88%.
With `COc1cc2c(cc1OC)C(Sc1ccc(C)cc1)c1c(nc(N)c(C#N)c1N)O2` (configuration not stated), the growth in the assay with SR leukemia is -4.56% (active); in the assay with RPMI-8226 leukemia, -19.2% (active); in the assay on OVCAR-8 ovarian it was 3.56% (active); in the assay with OVCAR-5 ovarian, -78.8% (active); with OVCAR-4 ovarian it was -59.2% (active); with SK-OV-3 ovarian it was -70.9% (active). Moreover, the growth is -72.8% (active) in the assay on IGROV1 ovarian; -80.7% (active) in the assay on OVCAR-3 ovarian; -6.15% (active) in the assay on HS 578T breast; -32.1% (active) in the assay with NCI/ADR-RES ovarian; -28.9% (active) in the assay on T-47D breast; 35% with BT-549 breast. The growth in the assay on MDA-MB-435 melanoma was -31.3% (active); in the assay on SW-620 colon, -36.6% (active); with MCF7 breast, -66.9% (active); in the assay on HCT-116 colon, -69.6% (active); with HCC-2998 colon, -85.2% (active); in the assay with KM12 colon it was -52.5% (active).
Consider `Cc1ccc(-c2nnc(SCc3ccc(O)c4ncccc34)o2)cc1`, for which the growth in the assay with SR leukemia was 32.8%; with RPMI-8226 leukemia it was 12.8%; in the assay with OVCAR-8 ovarian it was 12.2%; in the assay on OVCAR-5 ovarian it was 58.2%; in the assay with OVCAR-4 ovarian, 15.8%; with SK-OV-3 ovarian, 14.1%. Also, the growth with IGROV1 ovarian was 13.7%; in the assay on OVCAR-3 ovarian, 28.4%; with HS 578T breast, 15.5%; in the assay on NCI/ADR-RES ovarian it was 10.7%; with T-47D breast it was 13.4%; in the assay on BT-549 breast, 30%. In addition, the growth with MDA-MB-435 melanoma is 17.7%; in the assay on SW-620 colon, 14.1%; with MCF7 breast it was 10.6%; in the assay on HCT-116 colon, 18.5%; with HCC-2998 colon, 34.4%; with KM12 colon it was 11.4%.
For `COc1cccc(/C=C(/C)c2ccc3cccc(OC)c3[o+]2)c1O`, the growth was 92.1% in the assay with SR leukemia; 93.1% in the assay on RPMI-8226 leukemia; 100% in the assay with OVCAR-8 ovarian; 104% with OVCAR-5 ovarian; 98% in the assay on OVCAR-4 ovarian; 107% in the assay with SK-OV-3 ovarian. Moreover, the growth in the assay on IGROV1 ovarian was 94.5%; in the assay with OVCAR-3 ovarian, 114%; in the assay with HS 578T breast, 101%; with NCI/ADR-RES ovarian it was 107%; in the assay with T-47D breast, 100%; with BT-549 breast, 85.1%. Besides, the growth was 104% with MDA-MB-435 melanoma; 106% in the assay on SW-620 colon; 90.9% in the assay on MCF7 breast; 102% in the assay with HCT-116 colon; 120% in the assay with HCC-2998 colon; 99.1% in the assay with KM12 colon.
Consider `Cn1ccnc1C(=O)/C=C/c1ccc(CNC(=O)c2c(F)c(F)c(F)c(F)c2F)cc1`, for which the growth is 12.8% with SR leukemia; 9.9% (active) in the assay on RPMI-8226 leukemia; 90.1% in the assay with OVCAR-8 ovarian; 94.9% with OVCAR-5 ovarian; 95.4% in the assay with OVCAR-4 ovarian; 105% in the assay on SK-OV-3 ovarian. In addition, the growth in the assay on IGROV1 ovarian is 31.7%; in the assay on OVCAR-3 ovarian, 14.8%; in the assay with HS 578T breast, 86.9%; in the assay with NCI/ADR-RES ovarian it was 49.1%; in the assay on T-47D breast, 41.4%; in the assay on BT-549 breast, 74.1%. The growth in the assay with MDA-MB-435 melanoma was 64.7%; in the assay with SW-620 colon, 38.2%; in the assay on MCF7 breast, 19.4%; in the assay on HCT-116 colon, 4.78% (active); in the assay with HCC-2998 colon, 90.7%; in the assay on KM12 colon, 23.2%.
For `CCOc1ccccc1NC1=C(Cl)C(=O)c2nc(C)ccc2C1=O`, the growth is -12.8% (active) with SR leukemia; -35.1% (active) in the assay on RPMI-8226 leukemia; 0.93% (active) in the assay on OVCAR-8 ovarian; 40.8% with OVCAR-5 ovarian; -92% (active) with OVCAR-4 ovarian; 85.3% in the assay on SK-OV-3 ovarian. In addition, the growth in the assay with IGROV1 ovarian was -57.5% (active); in the assay with OVCAR-3 ovarian it was -98.9% (active); with HS 578T breast, 1.05% (active); in the assay with NCI/ADR-RES ovarian, -9.58% (active); in the assay with T-47D breast, -40% (active); in the assay with BT-549 breast, 44.4%. For the same compound, the growth in the assay with MDA-MB-435 melanoma was -85.7% (active); in the assay with SW-620 colon it was -66.7% (active); with MCF7 breast, -59.7% (active); in the assay with HCT-116 colon it was -79.4% (active); in the assay on HCC-2998 colon, 20.3%; with KM12 colon, 60.8%.
Turning to `CCc1ccc(SC2c3ccc(N(CC)CC)cc3Oc3nc(N)c(C#N)c(N)c32)cc1` (configuration not stated), the growth is -0.413% (active) with SR leukemia; -29.6% (active) in the assay with RPMI-8226 leukemia; 5.08% (active) in the assay on OVCAR-8 ovarian; -84.2% (active) in the assay on OVCAR-5 ovarian; 7.28% (active) with OVCAR-4 ovarian; 17.8% in the assay with SK-OV-3 ovarian. Also, the growth is -78% (active) in the assay with IGROV1 ovarian; -64.8% (active) in the assay with OVCAR-3 ovarian; 9.11% (active) with HS 578T breast; 5.13% (active) in the assay with NCI/ADR-RES ovarian; -27.3% (active) with T-47D breast; 65.9% with BT-549 breast. Besides, the growth in the assay with MDA-MB-435 melanoma is -0.759% (active); in the assay on SW-620 colon it was -24.8% (active); in the assay on MCF7 breast, -84.9% (active); in the assay with HCT-116 colon, -83.1% (active); in the assay on HCC-2998 colon it was -83% (active); in the assay on KM12 colon, -57.9% (active).
For `CCCCCCCn1cc2c(NCCc3ccccc3)ncnc2n1`, the growth in the assay on SR leukemia is 85.4%; with RPMI-8226 leukemia, 92.4%; in the assay on OVCAR-8 ovarian, 99.9%; in the assay on OVCAR-5 ovarian it was 108%; in the assay with OVCAR-4 ovarian it was 101%; in the assay on SK-OV-3 ovarian, 113%. Also, the growth in the assay on IGROV1 ovarian was 97.5%; in the assay with OVCAR-3 ovarian it was 121%; in the assay on HS 578T breast, 88.5%; in the assay on NCI/ADR-RES ovarian it was 98.7%; in the assay with T-47D breast it was 94.5%; in the assay on BT-549 breast, 100%. Moreover, the growth with MDA-MB-435 melanoma was 96.6%; with SW-620 colon, 92.8%; in the assay on MCF7 breast, 86.9%; in the assay with HCT-116 colon it was 96.6%; in the assay with HCC-2998 colon it was 116%; in the assay on KM12 colon, 97%.
Regarding `CC1(C)CC[C@]23CC[C@]4(C)[C@H](CC[C@@H]5[C@@]6(C)CCCN(CO)C(C)(C)[C@@H]6CC[C@]54C)[C@H]2[C@H]1OC3`, the growth with SR leukemia was 1.43% (active); with RPMI-8226 leukemia it was 21.8%; in the assay with OVCAR-8 ovarian, 101%; in the assay with OVCAR-5 ovarian, 95.9%; in the assay with OVCAR-4 ovarian, 85.6%; in the assay with SK-OV-3 ovarian, 118%. Also, the growth in the assay with IGROV1 ovarian is 69%; with OVCAR-3 ovarian, 66.6%; in the assay with HS 578T breast, 91.3%; with NCI/ADR-RES ovarian, 101%; in the assay with T-47D breast, 57.3%; in the assay on BT-549 breast, 85.5%. The growth in the assay with MDA-MB-435 melanoma was 88.7%; in the assay on SW-620 colon, 9.58% (active); in the assay on MCF7 breast, 17.1%; with HCT-116 colon, 22.1%; in the assay with HCC-2998 colon it was 3.53% (active); in the assay on KM12 colon, 56.4%.
